# ChEMBL document CHEMBL3433997, “St. Jude Leishmania screening dataset” (2016)
# Biological target: Solute carrier family 2, facilitated glucose transporter member 1 (Homo sapiens) (UniProt P11166)
# Assay: ST_JUDE_LEISH: Cytotoxicity at 2uM final concentration against transgenic Leishmania Mexicana promastigotes LmGLUT1 that are glucose transport deficient and complemented with the human glucose transporter GLUT1. Activity is measured by DNA content using SYBR green in vitro
# Assay type: functional
# Solute carrier family 2, facilitated glucose transporter member 1 (Homo sapiens), sequence (P11166 whole entry): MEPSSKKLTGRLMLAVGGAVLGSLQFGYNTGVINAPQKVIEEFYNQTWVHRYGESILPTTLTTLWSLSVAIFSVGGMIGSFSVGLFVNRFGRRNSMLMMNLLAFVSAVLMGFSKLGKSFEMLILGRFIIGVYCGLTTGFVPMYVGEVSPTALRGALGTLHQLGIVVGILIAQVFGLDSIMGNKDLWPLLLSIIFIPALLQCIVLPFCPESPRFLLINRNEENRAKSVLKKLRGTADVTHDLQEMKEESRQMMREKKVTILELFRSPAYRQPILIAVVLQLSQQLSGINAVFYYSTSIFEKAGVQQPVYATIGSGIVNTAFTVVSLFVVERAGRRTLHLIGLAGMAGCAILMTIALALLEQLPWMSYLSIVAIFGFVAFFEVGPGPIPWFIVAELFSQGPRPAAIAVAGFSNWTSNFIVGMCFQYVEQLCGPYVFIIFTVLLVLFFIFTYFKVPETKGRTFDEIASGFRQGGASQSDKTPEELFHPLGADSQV
row,SMILES,inhibition
1,Cc1cc(CNCCCCCCCNCc2ccc(-c3ccccc3)cc2)ccc1O,0.67%
2,CN1CCCN(Cc2cccc(-c3ccc(NC(=O)c4cccc(C#N)c4)cc3)c2)CC1,28.9%
3,CC(NC(=O)c1ccc(O)c(-c2ccc(Cl)c(Cl)c2)c1)C(=O)NCCN1CCOCC1 (centres undefined),1.85%
4,Cc1nc2c(s1)c(=O)cc(CCc1cccc(F)c1F)n2CC(=O)N(Cc1ccc(-c2ccc(C(F)(F)F)cc2)cc1)C1CCN(C(C)C)CC1,1.07%
5,CCc1c[nH]c2c(N(c3ccccc3)S(C)(=O)=O)cc(C(=O)N[C@@H](Cc3ccccc3)[C@H](O)CNCc3cccc(C(F)(F)F)c3)cc12,1.52%
6,O=C(Nc1cccc(-c2cccc(-c3nc4cc(C(F)(F)F)ccc4[nH]3)c2)c1)c1csnn1,12.8%
7,N#Cc1ccc2c(c1)CCN(CCC1CCC(NC(=O)Nc3cnc4ccccc4c3)CC1)C2 (centres undefined),2.8%
8,CCS(=O)(=O)N1CCN(c2nc(-c3ccccc3)nc(COC)c2Cc2ccccc2F)CC1,3.58%
9,Cc1ccc(CON2C(N)=NC(N)=NC23CCCCC3)c2ccccc12,3.13%
10,Cc1cc(N[C@@H](CC(C)C)C(=O)NCCOc2ccccc2)nc(NCC2CCCCC2)n1,3.08%
11,Cn1cc(C2CCN(CCCCNC(=O)c3sc(-c4ccc(C(F)(F)F)cc4)nc3CO)CC2)c2ccccc21,-3.34%
12,COc1ccc(CN2CCCC(OC(c3ccc(F)cc3)c3ccc(F)cc3)C2)c(O)c1 (centres undefined),9.08%
13,O=C(NCCN1CCC(c2ncc(-c3ccccc3)o2)CC1)c1ccc(NC(=O)c2ccc(Cl)cc2)cc1,0.84%
14,CN(CCN)Cc1cccc(-c2ccc(-c3nc4cc(C(F)(F)F)ccc4[nH]3)s2)c1,10.8%
